Assay outcomes deposited in PubChem by National Center for Advancing Translational Sciences (NCATS).
Many of the other results were omitted from the sample, so hits are more common in it than they were.
PINK1 expr mod – PINK1 expression modulation; PINK1 immunofluorescence, high-content cytometry, 24 h; Potency, µM (highest dose often 76.6 µM), most hits filed as activators; 410,000 tested, 0.2% active; active = well fitted activation curve with a large enough effect; inconclusive = small, poorly fitted or top-dose-only effect; cell line not stated here; note: nearly all actives have a fitted effect of over 65% in size
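Stable cell line, 250 cells/well, 12 h attachment; compounds pinned at 5 concentrations, 24 h; CCCP control. Fixed with nuclear dye, primary antibodies 12 h at 10 degrees C, secondary plus cell stain; laser-scanning cytometer read.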
HTT cytoprotect – protects HTT-Q103 PC12 cells, measured by ATP | PC12 HTT-Q103 induced, cytoprotection, ATP luminescence, 40 h | Potency, µM (doses to about 56.4 µM), usual class: activators | 230,000 tested, 0.14% active | AID 1471; note: nearly all actives have a fitted effect of over 45% in size
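Compounds were screened for protection of PC12 cells against cell death after tebufenozide induction (100 nM final) of mutant Huntingtin exon 1 (Q103) fused to GFP.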
Epigenetic derep – derepresses silenced GFP reporter in murine cells; Potency, µM (highest dose often 53.9 µM), most hits filed as activators; 280,000 tested, 0.2% active; murine LDR cells, GFP reporter derepression, 30 h; note: nearly all actives have a fitted effect of over 60% in size
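GFP-positive cell count by laser-scanning cytometry (objects 20–120 um) after 30 h, 37 C compound exposure of murine LDR cells; reporter is CMV-GFP integrated at a silenced locus, inducible by HDAC or DNMT inhibitors.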
HTT aggregate – reduces HttQ103-GFP aggregates in PC12 cells. 220,000 tested, 1.1% active. PC12 HttQ103-GFP aggregates, Acumen cytometry, 40 h. Potency, µM (highest dose often 46.1 µM), hits mostly inhibitors; note: nearly all actives have a fitted effect of over 60% in size
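Steps: seed 1500 PC12 HTTQ103-GFP cells/well; add tebufenozide, 100 nM final; add compound titration; add ATPLite reagent; quantify GFP aggregates by laser scanning cytometry.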
Of the large screens only hits and unclear results are named; the others gave an inactive call; ! = not active in a repeat. Unless noted, calls come from the whole dose curve; as a rule, active = well fitted curve in the direction sought with a large enough effect; inconclusive = small, poorly fitted or top-dose-only effect, or another doubt; inactive = no such curve, though single readings can be large; an effect the other way counts as inactive or inconclusive.

CC1CCc2nc(N)c(C#N)c(-c3cccnc3)c2C1 (centres undefined)	HTT aggregate 2µM
CCN(CC)c1ccc(NC(=O)CN2CCN(c3nc(C)cc(C)n3)CC2)cc1	none
CC(C(=O)N1CCN(C2c3ccccc3-c3ccccc32)CC1)N1C(=O)c2ccccc2C1=O (centres undefined)	none
CC(C(=O)N1CCCCC1)N1C(=O)c2ccccc2C1=O (centres undefined)	HTT aggregate 32µM
COc1ccc(N2CCN(S(=O)(=O)c3ccc(OC)c(-c4noc(C)n4)c3)CC2)cc1	Epigenetic derep 5.01µM (no result: HTT cytoprotect, HTT aggregate)
O=C1N/C(=N\N=C\c2cccs2)SC1Cc1cccc(Cl)c1 (centres undefined)	none (no result: HTT cytoprotect)
COc1cc(C#N)c(NC(=S)N2CCN(C(=O)c3ccco3)CC2)cc1OC	none (no result: HTT cytoprotect, Epigenetic derep, HTT aggregate)
O=c1[nH]c(SCc2ccccc2Cl)nc2c1CCC2	none
c1ccc(Nc2c3c(nc4ccccc24)CCC3)cc1	none
CCCN(CC(=O)Nc1ccccc1OC)C(C)C(=O)NC(C)CCc1ccccc1 (centres undefined)	none (no result: HTT cytoprotect, Epigenetic derep, HTT aggregate)
Cc1ccc(/C=C(\C#N)C(=O)Nc2ccc(Br)cc2)o1	Epigenetic derep 22µM (no result: HTT cytoprotect, HTT aggregate)
O=C(Cc1ccccc1)c1ccc(O)cc1O	none (no result: HTT cytoprotect, Epigenetic derep, HTT aggregate)
COc1cccc(CNC(=O)c2cccs2)c1	none (no result: HTT cytoprotect, Epigenetic derep, HTT aggregate)
Clc1ccc2c(c1)C(N1CCNCC1)=Nc1ccccc1O2	HTT cytoprotect 0.35µM!
COc1cc(S(=O)(=O)N2CCOCC2)cc(C(=O)NCC(c2cccs2)N2CCOCC2)c1OC (centres undefined)	none (no result: HTT cytoprotect, Epigenetic derep, HTT aggregate)
O=S(=O)(Nc1cccnc1)c1ccc(C2CCCCC2)cc1	HTT aggregate 2.8µM
CN(C)c1ccc(N=Nc2ccccc2C(=O)OCC(=O)NCC2CCCCC2)cc1	none
O=C(NC1CCCCC1)C(c1cccnc1)N(C(=O)CCl)c1ccc(F)cc1 (centres undefined)	HTT aggregate 6.31µM
CCOC(=O)c1c(C)[nH]c(C)c1C(=O)CSc1nc2ccccc2c(=O)n1-c1ccc(C)cc1	HTT aggregate inconclusive
O=C(NC1CCCC1)c1cc2nc(-c3ccccc3)cc(-c3ccccc3)n2n1	HTT aggregate 3.5µM
CCOC(=O)C1(Cc2cccc(OC)c2)CCN(C/C=C/c2ccc(OC)cc2)CC1	none
COc1ccc(/C=C/C(=O)Nc2ccc3nc(N4CCC(C)CC4)cc(C)c3c2)cc1	Epigenetic derep 22.4µM (no result: HTT cytoprotect, HTT aggregate)
Cc1ccc([N+](=O)[O-])cc1N/C=C1\CCCCC1=O	Epigenetic derep 3.5µM, HTT aggregate inconclusive
COc1ccc(NS(=O)(=O)c2cccc(C(=O)N/N=C/c3c(F)c(F)c(F)c(F)c3F)c2)cc1	none (no result: HTT cytoprotect, Epigenetic derep, HTT aggregate)
Cc1ccc(C(C)C)c(OCCSc2nc3ccccc3n2CC(O)CO)c1 (centres undefined)	none (no result: HTT cytoprotect, HTT aggregate)
Cc1ccc(O)c(C(=O)c2cnn(C(=O)Cc3csc(C)n3)c2)c1	HTT aggregate 22µM
O=c1[nH]c(=O)n(Cc2ccco2)c2c1C(C(F)(F)F)(C(F)(F)F)N=C(c1ccc(F)cc1)N2	PINK1 expr mod 12.6µM, HTT aggregate 1.26µM
O=C(N/N=C/c1ccc(F)cc1)c1c(O)c2ccccc2[nH]c1=O	PINK1 expr mod 4.5µM, HTT aggregate 3.5µM
O=C(O)c1ccc(NC2=C(Cl)C(=O)c3ccccc3C2=O)cc1	HTT aggregate inconclusive
Cc1ccc2nc(-c3ccc(NS(=O)(=O)c4ccc(F)c(F)c4)cc3)sc2c1	PINK1 expr mod inconclusive, Epigenetic derep inconclusive, HTT aggregate 2.8µM
CS(=O)(=O)Nc1ccccc1C(=O)Nc1cc(Cl)cc(Cl)c1	PINK1 expr mod inconclusive, HTT aggregate 8.9µM
O=C(N/C(=C/c1ccc(Cl)cc1)c1nc2ccccc2[nH]1)c1ccco1	none
NC(=O)N/N=C/c1c(Sc2nnnn2-c2ccccc2)nc2ccccn2c1=O	HTT cytoprotect 4.5µM
COc1cc(/C=N\Nc2ccc([N+](=O)[O-])cc2)ccc1OCC(=O)Nc1ccc(C)c(C)c1	Epigenetic derep 6.3µM
CC1CCN(S(=O)(=O)c2nnc(NC(=O)c3cccc(F)c3)s2)CC1	Epigenetic derep 13µM (no result: HTT cytoprotect, HTT aggregate)
N=c1n(CC(=O)O)c2ccccc2n1Cc1ccccc1Cl	none
CC[n+]1c(C=C2C=C(C)OC(C)=C2)sc2ccccc21	PINK1 expr mod 22.4µM, Epigenetic derep 7.94µM, HTT aggregate 3.98µM
CCN1CCc2c(sc(NC(=O)CSc3ccccc3)c2-c2nc3ccccc3s2)C1	Epigenetic derep 0.89µM (no result: HTT cytoprotect, HTT aggregate)
COc1ccc(C(=O)Nc2ccc3nc(N4CCC(C)CC4)cc(C)c3c2)cc1	Epigenetic derep inconclusive (no result: HTT cytoprotect, HTT aggregate)
CCOc1ccc(C(=O)N/N=C(/C)C2C(=O)c3ccccc3C2=O)cc1	HTT aggregate 10µM
O=C(O)c1ccc(-n2ccnc2)c([N+](=O)[O-])c1	none
Cc1ccc(-c2csc(=Nc3cccnc3)n2CCCn2ccnc2)cc1C	HTT aggregate 3.5µM
CCS(=O)(=O)N1CCC(C(=O)NCCc2ccc(OC)c(OC)c2)CC1	PINK1 expr mod 10µM
CC1C(c2ccccc2)N(C)C(c2ccccc2)C(C)C1(O)C#Cc1ccccc1 (centres undefined)	PINK1 expr mod 32µM
Cc1nc2ccc(NS(=O)(=O)c3c(C)c(C)cc(C)c3C)cc2s1	HTT aggregate 13µM
COc1ccc(C(=O)c2ccc(C)cc2)c(O)c1	none (no result: PINK1 expr mod, Epigenetic derep)
CC1=C(C(=O)Nc2ccccc2C(F)(F)F)C(c2ccc(C)s2)NC(=S)N1 (centres undefined)	none
Nc1c(C(=O)c2ccc3c(c2)OCO3)sc(Nc2ccccc2F)c1S(=O)(=O)c1ccccc1	none (no result: HTT cytoprotect, HTT aggregate)
CCCN1CCN(CCCNC(=O)CCN2C(=O)COc3ccccc32)CC1	none (no result: HTT cytoprotect, Epigenetic derep, HTT aggregate)
O=[N+]([O-])/C(=C\Nc1ccccc1Cl)S(=O)(=O)c1ccccc1	none (no result: PINK1 expr mod)
Cc1ccc2[nH]c(=O)c(CN(Cc3nnnn3Cc3ccccc3)C3CCCC3)cc2c1	HTT aggregate 0.89µM (no result: PINK1 expr mod)
O=C(NNC(=O)c1c(O)c2ccccc2[nH]c1=O)c1ccccc1	none (no result: HTT cytoprotect, Epigenetic derep, HTT aggregate)
COc1ccc(-n2c(C)cc(C(=O)CSc3ccc(NC(C)=O)cc3)c2C)cc1	HTT aggregate 13µM
CCN(CC)S(=O)(=O)c1ccc2c(c1)nc(SC(C)C(=O)NCC1CCCO1)n2CC (centres undefined)	none (no result: HTT cytoprotect, Epigenetic derep, HTT aggregate)
Cc1noc(C)c1COc1ccc(C(=O)OCC(=O)Nc2ccc3ccccc3c2)cc1	none
COc1ccc(C(=O)c2ccc(N3CCN(C(=O)c4ccc(F)cc4)CC3)c(F)c2)cc1Br	HTT aggregate 13µM
CCNC(=S)Nc1scc(-c2ccccc2)c1C(=O)OCC	HTT aggregate 14µM (no result: HTT cytoprotect)
CCc1c(C)nc2ncnn2c1Nc1ccc(C#N)c(Cl)c1	HTT aggregate 12.6µM
CC(C)c1noc2ncc(C(=O)c3cc(Cl)cc(Cl)c3O)cc12	PINK1 expr mod inconclusive, HTT aggregate 11µM
O=C(Nc1nnc(C2CC2)s1)C1COc2ccccc2O1 (centres undefined)	none
COC(=O)C1(C(=O)OC)C[C@H]2CON=C2[C@H]1c1ccccc1	none (no result: PINK1 expr mod, HTT aggregate)
CC(=O)Nc1ccc(NC(=O)c2cc(-c3cc(C)cc(C)c3O)n[nH]2)cc1	none (no result: HTT cytoprotect, Epigenetic derep, HTT aggregate)
O=Cc1cnc(N2CCCCC2)s1	none
CCCCCC(=O)c1ccc(O)cc1O	HTT aggregate 0.14µM
COc1cccc(CN2CCN(Cc3cccc4c3OCO4)CC2CCO)c1 (centres undefined)	none
CCCNc1nc2c(c(=O)n(C)c(=O)n2C)n1Cc1cccc(C)c1	HTT aggregate 14µM
O=C1N/C(=N\N=C\c2cccnc2)SC1Cc1ccc(SC(F)F)cc1 (centres undefined)	HTT aggregate 5.62µM
